Screens from PubChem BioAssay.
In the library only some 2.8% were active in any assay of this set; here they are far more common.
bovine MsrA act: bovine methionine sulfoxide reductase A activation; purified bovine MsrA, absorbance read-out; activation, % at 10.6 µM; 360,000 tested, 0.3% active; AID 602163; in the data active = activation above about 7.5%;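 also: 0% = vehicle and 100% = reference activator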
rCAG binder: binds r(CAG) RNA repeats | r(CAG) RNA repeat, TO-PRO-1 dye displacement fluorescence | inhibition, % at 3 µM | 370,000 tested, 1.3% active | AID 651821;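 active = inhibition above the plate cutoff, the mean of all test compounds on that plate plus 3 SD, cut at about 35% in these data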;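 also: 0% = DMSO alone and 100% = 100 µM mitoxantrone as full dye displacement; higher means more dye released from RNA so lower well fluorescence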
HGIII-sPLA2 inh: Blocks human group III sPLA2 activity | Q9NZ20 | QFRET BODIPY PC-A2 liposome hydrolysis, fluorescence | inhibition, % at 12.2 µM | 370,000 tested, 0.56% active;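 active = inhibition above mean plus 3 SD of compounds lying within the high and low control bounds, cut at about 19% in these data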;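 also: 0% = median of test compound wells and 100% = no enzyme DMSO wells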
Target sequence (Q9NZ20 whole entry, looked up): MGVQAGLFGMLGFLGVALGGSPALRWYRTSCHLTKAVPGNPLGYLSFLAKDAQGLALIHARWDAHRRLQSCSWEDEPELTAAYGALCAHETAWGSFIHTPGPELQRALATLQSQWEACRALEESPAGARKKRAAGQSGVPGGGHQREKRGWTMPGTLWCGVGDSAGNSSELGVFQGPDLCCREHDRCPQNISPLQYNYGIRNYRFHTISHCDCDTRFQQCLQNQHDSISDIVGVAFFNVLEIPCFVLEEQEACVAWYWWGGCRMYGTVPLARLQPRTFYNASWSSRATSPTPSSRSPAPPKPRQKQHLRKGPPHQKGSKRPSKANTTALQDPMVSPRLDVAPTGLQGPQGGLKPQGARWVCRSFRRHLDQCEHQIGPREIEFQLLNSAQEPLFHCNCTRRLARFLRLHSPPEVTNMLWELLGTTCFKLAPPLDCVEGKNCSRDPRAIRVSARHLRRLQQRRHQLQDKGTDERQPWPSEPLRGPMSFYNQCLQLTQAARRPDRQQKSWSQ
MsrA inh: inhibits bovine methionine sulfoxide reductase A; inhibition, % at 15.5 µM; 360,000 tested, 0.75% active; purified bovine MsrA, absorbance read-out; in the data active = inhibition above about 4.5%;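 also: 0% = vehicle wells with enzyme and 100% = reference inhibitor wells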
rCAG binder conf: r(CAG) RNA repeat binding, confirmation; AID 652065; inhibition, % at 3 µM; TO-PRO-1 dye displacement fluorescence; shares compounds with rCAG binder; 4,300 tested, 70% active;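 active = inhibition above a per-plate cutoff, the mean inhibition of sample wells plus 3 SD, cut at about 35% in these data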;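 also: loss of TO-PRO-1 fluorescence as compound displaces dye from 1x1 AA loop RNA; 0% = DMSO only wells and 100% = 100 µM mitoxantrone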
DNA CAG counter: DNA CAG dye complex inhibition counter-screen; shares compounds with rCAG binder; d(CAG) DNA oligo TO-PRO-1 dye displacement, fluorescence; inhibition, % at 3 µM; 4,300 tested, 94% active;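 active = inhibition above its plate's cutoff, the mean test-well inhibition plus 3 SD, cut at about 4.8% in these data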;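 also: 0% = DNA dye mix with DMSO and 100% = 100 µM mitoxantrone; hits displace the dye from DNA and so lower well fluorescence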
DNA CAG DR: counter-screen for rCAG binders: inhibitors of DNA CAG TO-PRO-1 complex; shares compounds with rCAG binder; DNA CAG/GTC duplex TO-PRO-1 dye displacement fluorescence; IC50, µM; 250 tested, 20% active; in the data active = IC50 below about 10 µM
Active calls of the source: *; . = not tested or not shown.

SMILES | bovine MsrA act | rCAG binder | HGIII-sPLA2 inh | MsrA inh | rCAG binder conf | DNA CAG counter | others
COc1cccc(N2CC(NS(=O)(=O)c3ccc4ccccc4c3)CC2=O)c1 (stereo not drawn) | 5.0 | 0.8 | -31.5 | -2.0 | . | .
Cc1ccc(S(=O)(=O)Nc2ccc(S(=O)(=O)Nc3cc(C)nc(C)n3)cc2)cc1 | -1.5 | 3.4 | -8.3 | 0.6 | . | .
COc1ccc(C(=O)NNC(=O)C(=O)/C=C(\O)c2ccc(C)cc2)cc1 | -2.4 | 47.1* | 2.9 | 0.4 | 24.7 | 10.8*
CCOC(=O)C1=C(C)N=c2s/c(=C/c3ccc(OCC(=O)O)cc3)c(=O)n2C1c1ccc(SC)cc1 (stereo not drawn) | -2.8 | . | . | . | . | .
COC(=O)c1ccc(C(=O)OC)c(NC(=O)Cc2cccs2)c1 | -0.8 | 38.7* | 10.3 | 0.5 | 23.2 | 17.4*
CCc1ccc([C@@H]2CC=C(C(=O)O)[C@H](c3cccc(Cl)c3)N2S(=O)(=O)c2ccc(C)cc2)cc1 | 0.5 | 81.6* | -35.6 | 0.2 | 76.1* | 35.5*
COc1ccc(CCN(C(=O)C(F)(F)F)C(C(=O)NC2CCCC2)c2cccs2)cc1 (stereo not drawn) | 1.9 | -9.4 | -7.1 | -0.6 | . | .
Cc1cc(/C=N/Nc2ccc([N+](=O)[O-])cn2)c(C)n1-c1ccc(C(=O)O)cc1 | -5.9 | 42.3* | -6.6 | 1.7 | 32.2 | 9.4*
COc1ccc([N+](=O)[O-])cc1/C=N/NC(=O)/C(=C\c1cccs1)NC(=O)c1ccccc1 | -9.0 | 24.4 | 1.5 | 2.7 | . | .
COC(=O)c1sc(N2C(=O)C(O)=C(C(=O)c3ccc(C)o3)C2c2ccc([N+](=O)[O-])cc2)nc1C (stereo not drawn) | -4.3 | 65.5* | 3.9 | 2.8 | 68.0* | 28.5* | DNA CAG DR=3.3*
O=C(O)c1cccc(Nc2nc3ccccc3nc2NS(=O)(=O)c2cccs2)c1 | -2.1 | 13.8 | 2.3 | 0.6 | . | .
CCOc1ccc2sc(NS(=O)(=O)c3ccc(OC)c(OC)c3)nc2c1 | -8.3 | 52.1* | -18.4 | 0.0 | 26.0 | 5.9*
CC(C)(Oc1ccc(Cl)cc1)C(=O)NC1=NN(c2ccccc2)C(=O)C1 | -10.1 | 74.2* | -15.6 | 0.2 | 27.4 | 12.5*
C=CCNc1ncnc2c1ncn2[C@H]1CN(Cc2ccccc2)C[C@@H](CO)O1 | 0.4 | 0.8 | -4.1 | 0.4 | . | .
Cc1ccc(Oc2nc3ccccc3n3cccc23)cc1 | -7.0 | -2.0 | 1.3 | -0.1 | . | .
CC(/C=C/c1ccc2c(c1)OCO2)=N\NC(=O)c1ccccc1 | -5.2 | -1.8 | 3.5 | 3.9 | . | .
COc1ccc(/C=C(\NC(=O)c2ccc(C)cc2)C(=O)NCCN2CCOCC2)cc1 | 2.5 | 1.4 | -3.3 | 0.3 | . | .
O=C(NN1C(=O)/C(=C/C=C/c2ccco2)SC1=S)c1ccccc1O | -6.4 | 94.5* | -2.8 | 1.5 | 92.6* | 76.9*
CCOc1ccc2nc(NC(=O)Cc3cccs3)sc2c1 | -13.8 | . | . | . | . | .
COc1ccc(NC(=O)c2nc3ccccc3s2)cc1 | -12.8 | 0.1 | -7.3 | 0.6 | . | .
O=C(O)c1ccc(Cl)c(S(=O)(=O)Nc2ccccc2C(=O)Nc2ccc(Cl)cc2)c1 | -3.7 | 45.4* | -35.3 | -0.3 | 46.3* | 17.1*
FC(F)(F)c1cc(Cl)c2nc(-c3cccc(Cl)c3)c(Cc3cccc(Cl)c3)n2c1 | -3.0 | 7.3 | -3.9 | -0.8 | . | .
Cc1ccc(S(=O)(=O)/N=C2/NC(=O)/C(=C/c3ccccn3)S2)cc1 | -8.4 | 44.6* | -33.7 | 2.6 | 37.3* | 10.2*
COc1ccc2c(c1OC)C(=O)OC2C1c2c(cc3c(c2OC)OCO3)CCN1C (stereo not drawn) | -9.4 | 0.8 | 0.2 | -1.0 | . | .
O=C(Cn1nnc(-c2cccc(C(F)(F)F)c2)n1)NNS(=O)(=O)c1cccc(C(F)(F)F)c1 | -7.0 | 53.7* | -14.0 | 0.3 | 37.6* | 10.2*
SMILES | bovine MsrA act | rCAG binder | HGIII-sPLA2 inh | MsrA inh | rCAG binder conf | DNA CAG counter | others
CCCc1nc2nc(C)c(NS(=O)(=O)c3ccc(C4CCCCC4)cc3)c(=O)n2[nH]1 | 1.3 | 58.8* | -11.9 | -1.0 | 61.7* | 16.4*
CCCCOc1cccc(C(=O)NC(=S)Nc2ccc(Cl)c(C(=O)O)c2)c1 | -3.2 | 44.3* | -2.7 | 0.6 | 49.4* | 9.4* | DNA CAG DR=>29.9
O=C(O)c1cc(S(=O)(=O)Nc2ccccc2C(=O)O)ccc1O | -8.0 | 10.1 | -13.4 | 2.3 | . | .
c1cc(SC2CCCCC2)cc(-c2nc3cnccn3c2NC2CCCCC2)c1 | -1.8 | 5.3 | -12.3 | 1.3 | . | .
CC(=O)c1cccc(NC(=S)NNC(=O)c2ccc(C)c([N+](=O)[O-])c2)c1 | -10.3 | 40.6* | 14.7 | 1.0 | 38.0* | 15.1*
COc1ccccc1NC(=O)CSc1sc2c(O)cc(=O)[nH]c2c1C#N | -4.4 | 52.2* | 3.2 | 0.2 | 17.9 | 8.2*
COc1ccc(-c2nnc(SCC(=O)Nc3ccc(C(=O)O)cc3)n2-c2ccc(Cl)cc2)cc1 | 0.3 | 46.5* | -22.9 | -0.8 | 49.6* | 15.2*
Cc1ccccc1C1C(C#N)=C2N=C(N)c3c(sc4c3CCCCC4)N2C2=C1C(=O)CC(C)(C)C2 (stereo not drawn) | -4.7 | 1.1 | -7.5 | 0.0 | . | .
COc1cc(/C=C2\C(=N)N3N=C(S(C)(=O)=O)SC3=NC2=O)ccc1OC(=O)c1ccco1 | -4.0 | 43.4* | -1.5 | 2.0 | 80.1* | 48.4*
Cc1ccc2cc3cc(C(=O)NCCN4CCOCC4)oc3nc2c1 | -17.6 | -0.1 | 4.2 | 3.8 | . | .
Cc1cc2nc(-c3ccc(F)cc3)c(Cc3cccc(Cl)c3)n2c(C)c1Br | -14.8 | 61.5* | -16.5 | 1.0 | 28.8 | 8.4*
O=C(CN1C(=O)S/C(=C\c2cc(Cl)c(O)c(Cl)c2)C1=O)Nc1ccccc1 | -1.8 | 48.2* | -5.6 | -0.1 | 50.3* | 16.2*
CN(C)S(=O)(=O)c1cccc(NC(=O)c2c[nH]c3ccccc23)c1 | 1.7 | 11.8 | -13.1 | 2.6 | . | .
Cc1c(CCC(=O)N[C@@H](C)C(=O)O)c(=O)oc2c(C)c3oc4c(c3cc12)CCCC4 | -5.3 | 43.2* | -14.8 | 0.7 | 39.5* | 8.8*
O=C(NCc1cccs1)C(=O)NCC(c1ccco1)N1CCN(c2ccc(F)cc2)CC1 (stereo not drawn) | -2.2 | -5.9 | -9.2 | -1.0 | . | .
CCNC(=S)N/N=C/c1cccc(/C=N/NC(=S)NCC)c1 | -5.3 | -0.8 | 7.7 | 0.6 | . | .
COc1ccccc1CC(=O)NC(=O)c1ccccc1O | -6.4 | -3.4 | 3.0 | 0.7 | . | .
CC(=O)C[C@@H](O)CC(=O)[C@H]1OC(=O)[C@@H](C)C/C=C\Cc2ccccc21 | -2.4 | 3.6 | 2.5 | 0.3 | . | .
Cc1ccc(C)c(S(=O)(=O)Nc2nc(C)c(C(=O)Nc3ccccc3)s2)c1 | -10.1 | 46.3* | -27.8 | 2.4 | 36.1* | 9.0*
c1coc(-c2nc(-c3ccco3)c(-c3ccco3)nc2-c2ccco2)c1 | -14.1 | 67.8* | 10.9 | 2.3 | 44.6* | 20.7* | DNA CAG DR=6.63*
